Compounds with a hit are over-represented: about 3.8% of the library has one in this group of screens.
MBNL1-CUG inh: qHTS Assay for Inhibitors of MBNL1-poly(CUG) RNA binding. Muscleblind-like protein 1 (Homo sapiens), Q9NR56. TR-FRET MBNL1-His/biotin-(CUG)12 binding, 665/545 ratio. Potency, µM (series often up to 57.5 µM), without a hit: top-dose activity change, negative = inhibition, hits mostly inhibitors. 280,000 tested, 0.036% active; active = well fitted inhibition curve with a large enough effect in the signal ratio, with a control signal flat, not every such curve was filed as active; inconclusive = small, poorly fitted or top-dose-only effect, or effect the other way, or a change in a side signal; inactive = no such curve, though single readings can be large or run the other way; the % refers to the signal ratio; also: potency is read from the fitted curve at half-maximal effect; % is scaled to controls: 0 for no effect and ±100 for the full control effect
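Compounds (final 92 nM to 58 uM) are added to His-tagged MBNL1 and biotin-(CUG)12, then terbium anti-His antibody and streptavidin-XL665 (5 nM final). After 60 min at room temperature, the 665/545 nm ratio is read.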
PLK1 PBD block: qHTS for Inhibitors of PLK1-PDB (polo-like kinase 1 - polo-box domain): Primary Screen; Serine/threonine-protein kinase PLK1 (Homo sapiens), P53350; Plk1 PBD binding of FITC phosphopeptide, fluorescence polarization; Potency, µM, without a hit: max response, negative = inhibition, actives largely listed as inhibitors; 360,000 tested, 2.8% active; AID 720504, 2013; also: potency is read from the fitted curve at half-maximal effect; series mostly up to about 57 µM; % is scaled to controls: 0 for no effect and ±100 for the full control effect; nearly all actives have a fitted effect of over 65% in size
KCNH2 WT inh: qHTS for Inhibitors of KCHN2 3.1: Wildtype qHTS. Voltage-gated inwardly rectifying potassium channel KCNH2 (Homo sapiens), Q12809. U2OS, BacMam KCNH2, thallium flux FluxOr; hits give low values. activity change, % at 1.84 µM. 340,000 tested, 0.37% active;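 active = maximum activity change below -70%; inconclusive = maximum activity change between -70% and -50%; inactive = maximum activity change above -50%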; also: % is scaled to controls: 0 for no effect and ±100 for the full control effect
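U2OS cells were transduced with wild-type KCNH2 virus (2.03 x 10^8 / mL) for 4 h at room temperature, then cultured overnight at 37 C. Thallium flux was read with FluxOr dye. Rate constants were normalized to DMSO controls.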
CBFb RUNX1 block: qHTS Assay for Compounds Blocking the Interaction Between CBF-beta and RUNX1 for the Treatment of Acute Myeloid Leukemia; Runt-related transcription factor 1 (Homo sapiens) + Core-binding factor subunit beta …; AlphaScreen CBFb-His/RUNX1-biotin binding, biochemical; Potency, µM (doses to about 59.8 µM), for the others: at the highest dose activity, negative = inhibition, most hits filed as inhibitors; 230,000 tested, under 10 active; also: % of control where 0% means no effect
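AlphaScreen proximity signal reports loss of binding between His-tagged CBF-beta and biotin-labelled RUNX1, each at 30 nM. Proteins are pre-associated for 20 minutes, compounds added for 15 minutes, then beads for 90 minutes, all at ambient temperature.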
KCNH2 3.1 block: qHTS for Inhibitors of KCHN2 3.1: Mutant qHTS. activity change, % (tested at about 1.8 µM). U2OS KCNH2 3.1, thallium flux FluxOr; hits give low values. Potassium voltage-gated channel subfamily H member 2, brain isoform KCNH2 3.1 (human). 340,000 tested, 0.95% active;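 active = maximum activity change below -70%; inconclusive = maximum activity change from -70% to -50%; inactive = maximum activity change above -50%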;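 also: thallium influx rate constant from kinetic fluorescence after stimulation buffer; % is scaled to controls: 0 for no effect and ±100 for the full control effect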
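Channel expression came from 3.1 mutant virus (1.77 x 10^8 /mL) applied to suspended U2OS cells for 4 h. Flux was tracked with FluxOr dye plus Red40 quencher, and kinetic rate constants normalized to controls.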
VDR inh: Inhibitors of the vitamin D receptor (VDR): qHTS; Vitamin D3 receptor (Homo sapiens), P11473; VDR-SRC2-3 peptide fluorescence polarization, 2 h; Potency, µM, for inactives: max response, negative = inhibition, usual class: inhibitors; 400,000 tested, 0.93% active; AID 504847, 2011; also: potency is read from the fitted curve at half-maximal effect; % is scaled to controls: 0 for no effect and ±100 for the full control effect
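VDR–SRC2-3 interaction, FP format. Cmpds 23 nl via pintool, brief spin, 2 h ambient incubation.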
Active calls of the source: *; ? = inconclusive; nt = no result shown. Unless noted, calls follow the shape of the dose curve; as a rule, active = well fitted curve in the direction sought with a large enough effect; inconclusive = small, poorly fitted or top-dose-only effect, or another doubt; inactive = no such curve, though single readings can be large; an effect the other way counts as inactive or inconclusive.

SMILES	MBNL1-CUG inh	PLK1 PBD block	KCNH2 WT inh	CBFb RUNX1 block	KCNH2 3.1 block	VDR inh
COc1ccc(NC(=O)c2ccc(CN3CCN(c4ccccc4)CC3)cc2)cc1	-19.4%	2.2%	12.7	-0.6%	?	4.1%
CC(C)CCC(CCNCc1ccccn1)c1ccc(Cl)cc1 (stereo unspecified)	-0.8%	4.1%	-32.6	nt	-90.7*	-21.3%
CN(C)c1ccc(C(CNS(=O)(=O)c2ccc(Br)cc2)N2CCOCC2)cc1 (stereo unspecified)	nt	nt	nt	nt	nt	3.1%
O=c1oc2ccc3ccccc3c2cc1-c1nc2c(s1)CCc1ccccc1-2	nt	nt	nt	nt	nt	-5.7%
Cc1c(C(=O)Oc2cc(N)n(S(C)(=O)=O)n2)cccc1[N+](=O)[O-]	-3.0%	11.9µM*	-7.6	6.9%	-5.4	79.4µM*
CSC[C@H](NC(=O)COc1cc2c(c3oc(=O)c(C)c(C)c13)CCC(C)(C)O2)C(=O)O	23.8%	-13.9%	-33.8	nt	8.7	-19.0%
COc1ccccc1NC(=O)CCC(=O)Nc1ccccc1OC	23.1%	-3.6%	0.6	3.1%	7.1	20.1%
CCOc1ccc(CC(=O)Nc2sc(Cc3ccccc3)cc2C(N)=O)cc1OCC	-0.8%	16.8µM*	0.7	-4.3%	-16.8	?
Cc1nn(-c2ccccc2)c(OC(=O)C(C)(C)C)c1Sc1ccccc1	nt	nt	nt	nt	nt	79.4µM*
COCCN(CC(=O)NCc1ccc2c(c1)OCO2)C(=O)CCC(=O)Nc1nccs1	-7.3%	-5.0%	0.2	-0.8%	-9.2	-13.0%
CC1=C(c2ccc(C(C)C)cc2)S(=O)(=O)N=C1N1CCN(c2ccccc2F)CC1	nt	nt	nt	nt	nt	5.9%
O=C(CNC(=S)N(CCCN1CCOCC1)Cc1cccs1)N1CCCCCC1	-5.2%	-14.0%	-148.1*	-9.5%	-180.9*	15.9%
Cc1c(Cl)cccc1S(=O)(=O)N1CCC(C(=O)NNC(=O)C2CC2)CC1	-4.9%	23.8µM*	11.9	-3.0%	14.0	24.1%
COc1ccccc1CNC(=O)C(=O)NCCC1CCCCN1S(=O)(=O)c1cccs1 (stereo unspecified)	nt	-4.8%	8.6	nt	-2.0	12.4%
CC(=O)c1cccc(NC(=O)CN2C(=O)CC(c3ccc(C)cc3C)=Nc3ccccc32)c1	nt	nt	nt	nt	nt	10.6%
O=C(/C=C/c1ccco1)NCC(=O)N/N=C/c1ccc([N+](=O)[O-])cc1	nt	10.6µM*	nt	-6.8%	21.4	?
O=S1(=O)C=CC(Nc2ccccc2)C1 (stereo unspecified)	-0.2%	26.7µM*	0.6	1.6%	-1.2	?
Cc1c(CCC(=O)NCCCCCC(=O)O)c(=O)oc2c(C)c3oc4c(c3cc12)CCCC4	8.4%	-24.2%	-5.0	nt	?	-18.3%
Clc1cc(Cl)c(OCC#CI)cc1Cl	nt	nt	nt	nt	nt	2.82µM*
NC(=O)CSc1nnc(-c2ccccc2)c(-c2ccccc2)n1	?	-9.4%	0.8	nt	0.5	2.7%
O=C(N/N=C/c1c(O)ccc2ccccc12)Nc1ccccc1	nt	-0.1%	1.7	nt	-7.5	-15.1%
CCOc1cccc(CN2CCCC(N3CCN(c4cccc(Cl)c4)CC3)C2)c1O (stereo unspecified)	-1.9%	-18.8%	-36.5	nt	-81.9*	-9.8%
Nc1nc2c(F)c(F)c(F)cc2s1	nt	26.7µM*	8.3	8.6%	5.3	8.0%
O=C(NCc1cccc(Cl)c1)C1CCCN(c2ncnc3onc(-c4ccc(F)cc4)c23)C1 (stereo unspecified)	nt	nt	nt	nt	nt	8.1%

Screens from PubChem.
